From PubChem BioAssay (NCATS) come the findings set out here.

Results filed as inconclusive are left out. A call without a number means that no potency is given here. Calls of active or inactive are those of the source. The call rests on the fitted dose curve; in most records, active means well fitted inhibition curve with a large enough effect; inconclusive means small, poorly fitted or top-dose-only effect; inactive means flat fitted curve, though single readings scatter.
Potency means the concentration at half of the fitted maximal effect.

For this assay, the system named is N140. Kind of assay: qHTS profiling for inhibitors of Plasmodium falciparum proliferation (AID 504749). Further: nearly all actives have a fitted effect of over 60% in size. The following applies: P. falciparum in erythrocytes, SYBR Green DNA, 72 h; series mostly up to 28.7 µM. The essentials: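 Infected RBCs, 0.3% parasitemia/2.5% Hct final; cpd 72 h, 37 C, 5% CO2; lysis buffer with saponin/triton/SYBR Green I, o/n RT dark; FI 485/535; norm. to artemisinin (0.29 uM) and DMSO.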
Background: Quantitative high-throughput screening tests each substance at several concentrations.
Take `CC(C)C(=O)Nc1ccc([N+](=O)[O-])c(C(F)(F)F)c1`: the Potency entry is “inactive”.
For `NC(=O)NO`, the Potency result was “inactive”.
With `CCOC(=O)C(C)(C)Oc1ccc(Cl)cc1` the entry was “inactive”; with `CC(CCc1ccc(O)cc1)NCCc1ccc(O)c(O)c1` (centres undefined), “inactive”.
Regarding `Cc1cn([C@H]2C[C@H](N=[N+]=[N-])[C@@H](CO)O2)c(=O)[nH]c1=O`, the Potency entry was “inactive”.
For `Cc1cc(C(C)(C)C)c(O)c(C)c1CC1=NCCN1`, the Potency entry is “inactive”.
With `NS(=O)(=O)c1cc2c(cc1Cl)NCNS2(=O)=O`, the Potency result is “inactive”.
With `CCOC(=O)c1ncn2c1CN(C)C(=O)c1cc(F)ccc1-2` the entry was “inactive”; with `COC(=O)Nc1nc2ccc(C(=O)c3cccs3)cc2[nH]1`, “inactive”.
With `Clc1ccc2nsnc2c1NC1=NCCN1` the entry was “inactive”; with `Cn1c(=O)c2c(ncn2C)n(C)c1=O`, “inactive”; with `CC(C)Cc1ccc(C(C)C(=O)O)cc1` (centres undefined), “inactive”.
Take `Cn1cnc2c1c(=O)[nH]c(=O)n2C`: the Potency result is “inactive”.
With `Cn1c(=O)c2[nH]cnc2n(C)c1=O` the entry was “inactive”; with `NCCCCCC(=O)O`, “inactive”; with `CC(C)(Oc1ccc(C2CC2(Cl)Cl)cc1)C(=O)O` (centres undefined), “inactive”.
As for `CN1C(C(=O)Nc2ccccn2)=C(O)c2ccccc2S1(=O)=O`, the Potency entry is “inactive”.
The entry for `N[C@@H](Cc1c[nH]c2ccc(O)cc12)C(=O)O` is “inactive”; for `COc1cc2c(c(OC)c1OC)-c1ccc(OC)c(=O)cc1[C@@H](NC(C)=O)CC2` it is “inactive”.
With `Cc1cc(C(C)(C)C)cc(C)c1CC1=NCCN1`, the Potency entry is “inactive”.
The entry for `Cc1cnc(C(=O)NCCc2ccc(S(=O)(=O)NC(=O)NC3CCCCC3)cc2)cn1` is “inactive”.
Turning to `CN1CCN2c3ccccc3Cc3ccccc3C2C1` (centres undefined), the Potency entry was “inactive”.
The entry for `Nc1nnc(-c2cccc(Cl)c2Cl)c(N)n1` is “inactive”; for `CC[N+](CC)(CC)CCOc1cccc(OCC[N+](CC)(CC)CC)c1OCC[N+](CC)(CC)CC` it is “inactive”; for `Cc1ccc(C(=O)Nc2ccc(S(=O)(=O)O)c3cc(S(=O)(=O)O)cc(S(=O)(=O)O)c23)cc1NC(=O)c1cccc(NC(=O)Nc2cccc(C(=O)Nc3cc(C(=O)Nc4ccc(S(=O)(=O)O)c5cc(S(=O)(=O)O)cc(S(=O)(=O)O)c45)ccc3C)c2)c1` it is “inactive”.
The entry for `CS(=O)(=O)Nc1ccc([N+](=O)[O-])cc1Oc1ccccc1` is “inactive”; for `CC(=O)OCC(CCn1cnc2cnc(N)nc21)COC(C)=O` it is “inactive”; for `C[C@](N)(Cc1ccc(O)c(O)c1)C(=O)O` it is “inactive”.
Take `COc1ccccc1OCC(O)CN1CCN(CC(=O)Nc2c(C)cccc2C)CC1` (centres undefined): the Potency entry was “inactive”.
The entry for `Cc1cn([C@H]2C=C[C@@H](CO)O2)c(=O)[nH]c1=O` is “inactive”; for `Clc1ccccc1C(c1ccccc1)(c1ccccc1)n1ccnc1` it is 224 nM (active).
Consider `CC(C)(C)C(=O)Oc1ccc(S(=O)(=O)Nc2ccccc2C(=O)NCC(=O)O)cc1`, for which the Potency entry was “inactive”.
Turning to `NC(=O)OCC(COC(N)=O)c1ccccc1`, the Potency result is “inactive”.
For `COc1ccccc1N1CCN(CC(O)COc2cccc3ccccc23)CC1` (centres undefined), the Potency result is “inactive”.
With `O=c1c(-c2ccc(O)cc2)coc2cc(O)cc(O)c12` the entry was “inactive”; with `CCCNCC(O)COc1ccccc1C(=O)CCc1ccccc1` (centres undefined), 355 nM (active); with `NCCc1cnc[nH]1`, “inactive”.
With `CN(C)c1nc(N(C)C)nc(N(C)C)n1` the entry was “inactive”; with `CC(C)NCC(O)c1ccc(O)c(O)c1` (centres undefined), “inactive”.
